Structures are written as SMILES. Records with an inconclusive call do not appear. Active and inactive are the calls of the source.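 The calls were made as follows, unless noted: active = percent response above a set limit, the screen-wide mean plus 3 SD (cut at about 130% in these data); inactive = the rest.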

The nature of assay [1]: rapamycin-like changes in RPL19A-GFP expression – cell-based, S. cerevisiae, multiplex flow cytometry, primary screen (AID 1862; in the data active = percent of DMSO control GFP below about 86%;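 also: lower values mimic rapamycin by blocking the RPL19A rise seen in DMSO cells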). As to conditions: S. cerevisiae RPL19A-GFP strain, flow cytometry fluorescence, 3 h; at 10 µM; stronger effect = lower value. In general terms: Flow cytometry measures light scatter and fluorescence of single cells or particles in a stream.
Assay [2] is described as follows: TOR pathway GLN3 branch reporter MEP2-GFP changes – S. cerevisiae, multiplex flow cytometry, primary screen (AID 1867;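 active = GFP response, as percent of the DMSO control, above the screen-wide mean plus 3 SD, about 139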;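 also: median GFP channel fluorescence of barcode-gated MEP2-GFP cells measured by flow cytometry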). Conditions: S. cerevisiae MEP2-GFP strain, 3 h, at 10 µM, stronger effect = higher value, 100% means same as DMSO wells.
A short description of assay [3]: TOR pathway RTG branch CIT2 reporter changes – S. cerevisiae, GFP fusion, multiplex flow cytometry, primary screen (AID 1870).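 Also: barcoded CIT2-GFP strain pooled with four other GFP strains with rapamycin as positive control; median GFP fluorescence per well over plate mean of DMSO wells so 100% = DMSO.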 As to conditions: S. cerevisiae CIT2-GFP expression, 3 h, at 10 µM, stronger effect = higher value.
A short description of assay [4]: TOR pathway LAP4-GFP level changes – S. cerevisiae, multiplex flow cytometry, primary screen (AID 1873;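 active = GFP signal, as percent of the solvent control, above the screen mean plus 3 SD, about 149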). As to conditions: S. cerevisiae LAP4-GFP expression, 3 h, at 10 µM, stronger effect = higher value.
Assay [5] is described as follows: yeast AGP1-GFP level changes, GLN3 branch – cell-based, multiplex flow cytometry, S. cerevisiae, primary screen (AID 1887;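 active = GFP signal above the screen-wide mean plus 3 SD, that is over about 124.5% of the solvent control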;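 also: AGP1-GFP fusion strain of S. cerevisiae within a five-strain barcoded multiplex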). Conditions: 3 h, at 10 µM, stronger effect = higher value.
A short description of assay [6]: reduced mouse 2C T cell binding to pMHC/ICAM-1 vesicles – MLPCN validation set, flow cytometry, LFA-1/ICAM-1 modulator project, pilot screen (AID 2523;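 active = response below a set limit, under 55% cells CD8-positive and vesicle-bound, and CD8 cells' 90th-percentile brightness under 279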;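 as to vesicle binding response: mean PE anti-B7-1 fluorescence of CD8+ cells relative to row control; 100% = QL9-loaded vesicles with DMSO vehicle in the same plate row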). As to conditions: 2C mouse CD8+ T cells, at 7 µM, stronger effect = lower value; double positive events: measured here: CD8+/vesicle+ event percentage.
In assay [7] the target is Integrin beta-1 (Homo sapiens) + Integrin alpha-4 (Homo sapiens) (UniProt P13612+P05556). Briefly: alpha4beta1 integrin LIBS antibody binding reduction – U937 cells, HUTS-21 mAb, flow cytometry, validation set, VLA-4 allosteric modulator project, pilot screen (AID 2674;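 active = inhibition above 50%, about 3 SD of the validation set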;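 also: antibody binding induced by the VLA-4 ligand LDV present at three times its Kd; 0% = LDV ligand with antibody and no compound and 100% = antibody without LDV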). As to conditions: HUTS-21 LIBS mAb binding, at 6.7 µM, stronger effect = higher value, binding induced by LDV ligand.

The nature of assay [8]: calorie-restriction mimetic ROS inhibitors, yeast – validation compound set, pilot screen (AID 2706;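 active = superoxide response below 65% of plate, a cut near 3 SD across the whole screen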;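 also: yeast exposed to compound for one week at 30 degrees C before staining; 100% = mean of all compound wells on the same plate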). As to conditions: S. cerevisiae aging, superoxide DHE fluorescence; at 10 µM; stronger effect = lower value.
Assay [9] deals with Beta-adrenergic receptor kinase 1 (Homo sapiens) (UniProt P25098). Nature of the assay: GRK2 binders displacing RNA aptamer, biochemical, validation, human GRK2, bead flow cytometry (AID 488806;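 active = aptamer binding inhibition above 30%, about 3 SD of noise from non-fluorescent compounds; inactive = inhibition at or below 30%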). As to conditions: bead-bound GRK2, FAM-aptamer displacement, at 10 µM, stronger effect = higher value.
Assay [10] deals with Beta-2 adrenergic receptor (Homo sapiens) (UniProt P07550). Briefly: agonist-induced loss of surface beta2AR – cell-based, FAP fluorogen, flow cytometry, validation set, pilot screen (AID 504459;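 active = percent response above 42, roughly 3 SD of non-fluorescent test compounds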;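 also: agonist-driven loss of surface beta2AR via internalization measured by FAP dye flow cytometry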). Conditions: Am2.2-beta2AR cells, at 10 µM, stronger effect = higher value.
Assay [11] addresses AP-2 complex subunit beta (Homo sapiens) (UniProt P63010). Nature of the assay: beta-arrestin/AP2 interaction blockers – biochemical, validation set, GST-AP2 beads, flow cytometry, pilot screen (AID 504541;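 active = inhibition above 54%, about 3 SD of non-fluorescent compounds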;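 also: AP2 carries R879A mutation and is captured from E. coli lysate; bead-bound FITC arrestin peptide fluorescence measuring arrestin peptide binding to AP2; 0% = DMSO wells and 100% = excess unlabeled arrestin peptide control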). Conditions: FITC arrestin peptide, at 10 µM, stronger effect = higher value, AP2 beta2 appendage fragment, R879A mutant.
Assay [12] is described as follows: cytosolic pH regulators acting via V-ATPase – S. cerevisiae, pHLuorin, HTS validation (AID 504600; in the data active = response above about 15%;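 also: plate controls were DMSO for no effect and reference compound for full effect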). Conditions: V-ATPase proton transport, at 10 µM, stronger effect = higher value.
The subject of assay [13] is anti-desmoglein-3 scFv antibody binding to human DSG3. Briefly: blockers of pathogenic pemphigus antibody–desmoglein-3 binding – biochemical, validation compound set, bead-based, flow cytometry, pilot screen (AID 588368;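 active = binding below the plate cutoff, the plate median minus 3 SD, with a reading above zero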;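 also: signal is the median channel fluorescence of bead-bound GFP antibody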). Conditions: Protein G beads, DSG3-Fc, scFv-GFP binding, at 10 µM, stronger effect = lower value.
Assay [14] is described as follows: Nile Red efflux blockade in pump-expressing yeast – validation compound set, multiplex, phenotypic, pilot screen (AID 588506;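 active = efflux inhibition above 0.42, the validation set average plus 4 SD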;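 also: Nile Red retained in cells so higher fluorescence means more efflux inhibition; 0 = negative control wells and 1 = enniatin B 25 µM full block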). As to conditions: S. cerevisiae pump-expressing triplex, Nile Red efflux flow cytometry; at 10 µM; stronger effect = higher value; the pumps come from Candida albicans.
The target in assay [15] is ATP-binding cassette sub-family B member 6 (Homo sapiens) (UniProt Q9NP58). Nature of the assay: blockers of ABCB6-driven porphyrin uptake – K562-ABCB6 cells, flow cytometry, validation set, pilot screen (AID 588550;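 active = inhibition above the screen-wide mean plus 3 SD, about 51%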;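 also: 0% = DMSO wells and 100% = benzethonium chloride 70 µM positive control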). Conditions: K562-ABCB6 porphyrin accumulation, 1 h, at 10 µM, stronger effect = higher value.
A short description of assay [16]: AML differentiation inducers, ER-HoxA9 marrow cells – cell-based, GFP/MAC1 double positive, flow cytometry, validation set, primary screen (AID 588685;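 active = differentiation response of at least 50%, scaled between solvent and reference control, from cells with both markers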;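 also: compound exposure lasts four days before antibody staining and flow analysis; 0% = DMSO wells and 100% = 5 µM fulvestrant positive control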). Conditions: stronger effect = higher value, normalized: vehicle 0, fulvestrant 100.

AP-2 complex subunit beta (Homo sapiens), sequence (P63010 whole entry, looked up, the tested form may be a part, one chain of several): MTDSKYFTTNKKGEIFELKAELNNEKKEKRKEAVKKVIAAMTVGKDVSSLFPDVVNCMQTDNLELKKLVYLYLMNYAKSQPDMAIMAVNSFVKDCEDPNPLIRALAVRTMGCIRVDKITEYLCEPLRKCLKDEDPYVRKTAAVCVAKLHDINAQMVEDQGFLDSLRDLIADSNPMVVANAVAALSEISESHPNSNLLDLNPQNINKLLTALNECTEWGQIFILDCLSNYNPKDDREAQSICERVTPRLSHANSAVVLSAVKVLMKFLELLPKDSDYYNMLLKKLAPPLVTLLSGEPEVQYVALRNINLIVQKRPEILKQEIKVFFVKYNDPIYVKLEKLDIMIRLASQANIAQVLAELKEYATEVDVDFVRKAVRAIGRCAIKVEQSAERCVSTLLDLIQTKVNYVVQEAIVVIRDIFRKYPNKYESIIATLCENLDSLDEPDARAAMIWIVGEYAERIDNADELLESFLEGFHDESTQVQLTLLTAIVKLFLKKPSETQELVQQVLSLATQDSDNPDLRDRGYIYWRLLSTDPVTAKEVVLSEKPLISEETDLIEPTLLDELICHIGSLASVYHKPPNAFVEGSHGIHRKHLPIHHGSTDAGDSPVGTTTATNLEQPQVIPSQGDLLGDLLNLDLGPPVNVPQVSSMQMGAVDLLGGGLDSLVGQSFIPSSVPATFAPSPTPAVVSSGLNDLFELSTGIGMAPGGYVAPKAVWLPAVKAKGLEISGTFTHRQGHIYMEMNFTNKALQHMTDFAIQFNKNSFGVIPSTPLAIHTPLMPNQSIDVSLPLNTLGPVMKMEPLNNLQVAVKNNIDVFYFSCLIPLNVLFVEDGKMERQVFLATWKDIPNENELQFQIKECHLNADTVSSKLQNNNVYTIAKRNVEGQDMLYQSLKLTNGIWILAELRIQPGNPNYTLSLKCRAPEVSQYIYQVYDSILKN
Beta-2 adrenergic receptor (Homo sapiens), sequence (P07550 whole entry, looked up): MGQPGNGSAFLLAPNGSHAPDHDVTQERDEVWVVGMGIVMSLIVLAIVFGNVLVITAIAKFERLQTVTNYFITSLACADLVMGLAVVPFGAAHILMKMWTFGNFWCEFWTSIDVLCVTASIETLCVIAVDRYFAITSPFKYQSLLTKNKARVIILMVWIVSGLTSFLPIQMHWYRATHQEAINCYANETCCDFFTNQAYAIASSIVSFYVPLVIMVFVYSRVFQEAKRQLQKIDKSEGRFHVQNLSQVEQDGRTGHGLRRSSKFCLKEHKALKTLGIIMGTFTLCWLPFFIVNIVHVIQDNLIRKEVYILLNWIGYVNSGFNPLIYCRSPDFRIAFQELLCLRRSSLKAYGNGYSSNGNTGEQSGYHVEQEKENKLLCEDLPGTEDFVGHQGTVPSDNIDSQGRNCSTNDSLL
Integrin beta-1 (Homo sapiens) + Integrin alpha-4 (Homo sapiens), sequence (P05556 whole entry, looked up): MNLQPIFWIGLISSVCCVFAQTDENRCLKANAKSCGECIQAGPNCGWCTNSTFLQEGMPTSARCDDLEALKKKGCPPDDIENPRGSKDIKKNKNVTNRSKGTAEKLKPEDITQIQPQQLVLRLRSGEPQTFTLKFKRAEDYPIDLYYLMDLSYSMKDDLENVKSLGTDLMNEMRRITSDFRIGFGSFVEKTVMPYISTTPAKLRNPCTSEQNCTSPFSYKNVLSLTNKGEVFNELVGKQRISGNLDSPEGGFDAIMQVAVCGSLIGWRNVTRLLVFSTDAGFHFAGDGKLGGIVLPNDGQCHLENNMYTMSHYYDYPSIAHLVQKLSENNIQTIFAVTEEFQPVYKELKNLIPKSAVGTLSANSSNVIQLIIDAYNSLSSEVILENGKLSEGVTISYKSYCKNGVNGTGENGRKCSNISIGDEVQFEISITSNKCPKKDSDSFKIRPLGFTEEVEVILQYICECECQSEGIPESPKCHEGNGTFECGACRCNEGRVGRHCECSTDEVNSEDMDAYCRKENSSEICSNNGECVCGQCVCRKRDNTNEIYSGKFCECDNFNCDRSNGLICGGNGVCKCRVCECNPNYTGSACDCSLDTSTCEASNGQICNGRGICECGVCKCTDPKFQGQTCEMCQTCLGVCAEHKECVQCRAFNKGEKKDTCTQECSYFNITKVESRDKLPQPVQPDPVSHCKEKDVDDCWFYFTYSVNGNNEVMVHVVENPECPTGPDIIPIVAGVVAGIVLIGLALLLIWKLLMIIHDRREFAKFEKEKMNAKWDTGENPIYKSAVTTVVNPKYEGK
Integrin beta-1 (Homo sapiens) + Integrin alpha-4 (Homo sapiens), sequence (P13612 whole entry, looked up): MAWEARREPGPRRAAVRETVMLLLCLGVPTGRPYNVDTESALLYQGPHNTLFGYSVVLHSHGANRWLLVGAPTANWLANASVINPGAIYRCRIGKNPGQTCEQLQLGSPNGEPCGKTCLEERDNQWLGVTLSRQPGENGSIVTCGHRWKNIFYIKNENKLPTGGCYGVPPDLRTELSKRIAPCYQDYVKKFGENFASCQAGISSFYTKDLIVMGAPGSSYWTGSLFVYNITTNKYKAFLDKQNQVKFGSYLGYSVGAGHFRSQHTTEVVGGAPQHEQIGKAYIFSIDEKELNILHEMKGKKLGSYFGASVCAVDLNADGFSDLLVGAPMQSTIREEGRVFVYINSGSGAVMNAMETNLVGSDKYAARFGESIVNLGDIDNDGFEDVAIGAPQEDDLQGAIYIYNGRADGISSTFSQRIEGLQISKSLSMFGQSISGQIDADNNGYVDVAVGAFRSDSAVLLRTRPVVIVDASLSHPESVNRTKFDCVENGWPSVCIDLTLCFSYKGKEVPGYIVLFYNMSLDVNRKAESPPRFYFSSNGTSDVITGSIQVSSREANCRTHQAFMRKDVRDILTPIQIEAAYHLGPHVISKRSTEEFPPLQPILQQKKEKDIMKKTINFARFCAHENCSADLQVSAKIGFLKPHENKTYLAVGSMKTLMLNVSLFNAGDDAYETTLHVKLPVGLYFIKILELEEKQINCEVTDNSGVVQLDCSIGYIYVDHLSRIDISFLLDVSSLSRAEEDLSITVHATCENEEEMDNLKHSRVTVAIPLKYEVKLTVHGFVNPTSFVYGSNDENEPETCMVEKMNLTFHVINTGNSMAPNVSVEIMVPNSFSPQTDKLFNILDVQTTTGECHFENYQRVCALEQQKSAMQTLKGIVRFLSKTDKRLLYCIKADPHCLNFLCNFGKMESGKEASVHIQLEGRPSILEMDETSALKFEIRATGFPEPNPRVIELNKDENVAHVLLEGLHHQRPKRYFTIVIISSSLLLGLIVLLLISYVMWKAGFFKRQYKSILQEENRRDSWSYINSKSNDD
Beta-adrenergic receptor kinase 1 (Homo sapiens), sequence (P25098 whole entry, looked up): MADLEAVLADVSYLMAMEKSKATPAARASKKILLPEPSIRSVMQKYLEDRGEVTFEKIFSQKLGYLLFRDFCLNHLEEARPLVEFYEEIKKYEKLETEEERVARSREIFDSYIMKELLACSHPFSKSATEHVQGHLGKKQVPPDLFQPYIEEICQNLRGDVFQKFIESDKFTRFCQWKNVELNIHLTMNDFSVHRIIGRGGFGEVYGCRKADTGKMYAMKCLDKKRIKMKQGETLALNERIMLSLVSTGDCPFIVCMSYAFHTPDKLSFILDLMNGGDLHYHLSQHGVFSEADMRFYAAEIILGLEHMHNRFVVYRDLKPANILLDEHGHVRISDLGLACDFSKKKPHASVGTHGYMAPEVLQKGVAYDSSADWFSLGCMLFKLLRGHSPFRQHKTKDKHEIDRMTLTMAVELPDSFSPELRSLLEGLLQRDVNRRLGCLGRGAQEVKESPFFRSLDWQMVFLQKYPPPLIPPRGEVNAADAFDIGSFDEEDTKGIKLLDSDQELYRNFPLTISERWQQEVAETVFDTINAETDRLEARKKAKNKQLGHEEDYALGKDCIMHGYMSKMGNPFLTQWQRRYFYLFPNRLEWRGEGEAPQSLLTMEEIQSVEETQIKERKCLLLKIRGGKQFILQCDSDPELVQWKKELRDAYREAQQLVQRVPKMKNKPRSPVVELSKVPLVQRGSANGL
ATP-binding cassette sub-family B member 6 (Homo sapiens), sequence (Q9NP58 whole entry, looked up): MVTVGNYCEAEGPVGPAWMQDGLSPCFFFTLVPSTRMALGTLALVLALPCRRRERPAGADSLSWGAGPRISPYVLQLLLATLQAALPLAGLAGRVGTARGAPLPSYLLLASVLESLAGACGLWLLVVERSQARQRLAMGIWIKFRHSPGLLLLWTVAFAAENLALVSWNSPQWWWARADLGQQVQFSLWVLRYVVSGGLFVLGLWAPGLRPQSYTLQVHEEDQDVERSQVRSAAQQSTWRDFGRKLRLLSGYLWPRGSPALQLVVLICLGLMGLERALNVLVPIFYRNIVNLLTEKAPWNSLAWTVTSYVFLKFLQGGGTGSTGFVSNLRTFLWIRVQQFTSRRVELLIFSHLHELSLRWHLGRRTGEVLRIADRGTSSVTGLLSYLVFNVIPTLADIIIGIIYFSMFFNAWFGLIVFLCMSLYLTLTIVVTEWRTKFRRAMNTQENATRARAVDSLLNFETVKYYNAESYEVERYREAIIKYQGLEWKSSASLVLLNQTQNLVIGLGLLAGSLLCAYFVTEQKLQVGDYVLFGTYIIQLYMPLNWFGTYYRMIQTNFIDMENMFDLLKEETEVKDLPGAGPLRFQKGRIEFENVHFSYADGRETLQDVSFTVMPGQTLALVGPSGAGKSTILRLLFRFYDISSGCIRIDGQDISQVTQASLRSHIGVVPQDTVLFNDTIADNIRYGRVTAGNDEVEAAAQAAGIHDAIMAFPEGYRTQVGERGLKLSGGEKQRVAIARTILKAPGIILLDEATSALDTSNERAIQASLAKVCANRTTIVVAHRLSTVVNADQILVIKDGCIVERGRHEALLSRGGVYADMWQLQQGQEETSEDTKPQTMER

For orientation: inhibition means the drop in the measured response relative to a control, in per cent. In the case of `O=C(NCCO)c1ccc2[nH]c3ccccc3c2c1`, in assay [1], the percent of DMSO control GFP is 98.4% (inactive). The GFP response vs DMSO is 104% (inactive) in assay [2] and 101% (inactive) in assay [4]. For the same molecule, the percent response of DMSO control in [3] is 102% (inactive). Also, the GFP response, % of DMSO in assay [5] is 101% (inactive). Further, in [6], the double positive events came out at 58.7%. The vesicle binding response in assay [6] was 246% (inactive). The inhibition is -0.45% (inactive) in [7], -8.91% (inactive) in assay [11] and -1% (inactive) in [15]. In assay [8], the superoxide response (% of plate) was 96.6% (inactive). Also, the aptamer binding inhibition in assay [9] is 2% (inactive). Further, the response in assay [10] was -3.67% (inactive); in assay [12], 3.8% (inactive). For the same molecule, the binding (% of control) in assay [13] was 98.7% (inactive). Further, the efflux inhibition (fraction of control) in assay [14] is 0.11 (inactive). In assay [16], the differentiation response is 5.13% (inactive).
On to `O=C(NCc1ccc(N2CCCC2=O)cc1)c1ccc(F)cc1`, for which, in assay [1], the percent of DMSO control GFP is 103% (inactive). Besides, the GFP response vs DMSO in assay [2] is 106% (inactive); in [4], 99.5% (inactive). Besides, the percent response of DMSO control in [3] was 100% (inactive). Moreover, in assay [5], the GFP response, % of DMSO was 116% (inactive). For the same molecule, the double positive events in [6] was determined as 62.5%. Moreover, the vesicle binding response in [6] was 211% (inactive). Also, the inhibition was 17.6% (inactive) in assay [7], 6.32% (inactive) in assay [11] and 2% (inactive) in [15]. Also, in [8], the superoxide response (% of plate) is 101% (inactive). For the same molecule, the aptamer binding inhibition in assay [9] is 3% (inactive). Moreover, the response in [10] was -6.33% (inactive); in assay [12], -1.49% (inactive). The binding (% of control) in assay [13] was 107% (inactive). Further, the efflux inhibition (fraction of control) in assay [14] is -0.04 (inactive). In addition, the differentiation response in assay [16] is 1.91% (inactive).
Take `O=C(Nc1ccc(Cl)cn1)Nc1ccccc1Cl`: in [1], the percent of DMSO control GFP is 103% (inactive). Besides, the figures for the GFP response vs DMSO in assay [2] and in [4] were 105% (inactive) and 111% (inactive), respectively. The percent response of DMSO control in [3] was 107% (inactive). Moreover, the GFP response, % of DMSO in assay [5] was 102% (inactive). Also, the double positive events in assay [6] came out at 64.5%. Further, the vesicle binding response in assay [6] was 144% (inactive). Also, the figures for the inhibition in [7], in assay [11] and in assay [15] were -3.77% (inactive), -8.05% (inactive) and -4% (inactive), respectively. Moreover, the superoxide response (% of plate) in assay [8] was 93.6% (inactive). Besides, the aptamer binding inhibition in assay [9] was 2% (inactive). Moreover, the results for the response in assay [10] and in assay [12] were -0.99% (inactive) and 23.4% (active), respectively. The binding (% of control) in assay [13] was 105% (inactive). In [14], the efflux inhibition (fraction of control) is -0.55 (inactive). For the same molecule, the differentiation response in assay [16] was -11.9% (inactive).
Turning to `COc1ccccc1OS(=O)(=O)c1ccc(NC(C)=O)cc1`, in assay [1], the percent of DMSO control GFP is 87.1% (inactive). The GFP response vs DMSO in assay [2] was 123% (inactive); in [4], 82.5% (inactive). In assay [3], the percent response of DMSO control was 101% (inactive). Further, the GFP response, % of DMSO in assay [5] is 103% (inactive). Moreover, the double positive events in assay [6] is 57.8%. Besides, the vesicle binding response in assay [6] is 65.7% (inactive). Also, the results for the inhibition in assay [7], in assay [11] and in assay [15] were 10.3% (inactive), -11.8% (inactive) and 4% (inactive), respectively. In addition, the superoxide response (% of plate) in assay [8] is 97% (inactive). For the same molecule, the aptamer binding inhibition in assay [9] is 2% (inactive). Also, the response in [10] was -16.4% (inactive); in [12] it was -0.65% (inactive). Moreover, in assay [13], the binding (% of control) is 101% (inactive). Besides, the efflux inhibition (fraction of control) in assay [14] is -0.35 (inactive). In addition, the differentiation response in assay [16] was -4.09% (inactive).
Consider `CC(=O)N(C(C)=O)c1nc2nc(C)cc(C)n2n1`, for which, in assay [1], the percent of DMSO control GFP is 94.6% (inactive). The GFP response vs DMSO is 133% (inactive) in assay [2] and 86.4% (inactive) in [4]. Further, the percent response of DMSO control in [3] is 110% (inactive). Also, the GFP response, % of DMSO in assay [5] is 107% (inactive). The same molecule showed a double positive events in assay [6] of 67.9%. Besides, the vesicle binding response in assay [6] was 236% (inactive). The inhibition in assay [7] is 0.64% (inactive); in assay [11] it was -10.8% (inactive); in assay [15] it was 11% (inactive). The superoxide response (% of plate) in assay [8] is 98.5% (inactive). Further, in assay [9], the aptamer binding inhibition was 6% (inactive). The response in assay [10] was -13.9% (inactive); in [12], -0.39% (inactive). Also, the binding (% of control) in assay [13] is 102% (inactive). Moreover, the efflux inhibition (fraction of control) in assay [14] was -0.13 (inactive). Besides, the differentiation response in assay [16] was -6.55% (inactive).

For the origin of these results see PubChem BioAssay.
